Compound activity from PubChem BioAssay.
PGK inhibitor: inhibitors of T. brucei phosphoglycerate kinase | Potency, µM (top dose mostly 57.5 µM), actives largely listed as inhibitors | PGK/GAPDH coupled, Kinase-Glo luminescence, 60 min | 0.043% of 380,000 active | P07378 | AID 602233; note: nearly all actives have a fitted effect of over 60% in size
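Recombinant glycosomal PGK reaction used 1,3-bisphosphoglycerate generated in-well by GAPDH (100nM final) in 100mM TEA pH 7.6, 5mM MgCl2, 0.01% Tween-20. After 60 minutes at room temperature, ATP was read by Kinase-Glo Plus luminescence end-point.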
USP2a inh: inhibitors of human ubiquitin-specific protease USP2a | USP2 core, Ub-CHOP2 coupled fluorogenic reporter, 485/531 | AID 463254 | 0.01% of 330,000 active | Potency, µM (highest dose often 38.3 µM), usual class: inhibitors | O75604
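USP2 core (10nM final) preincubated 30min RT with compound in 20mM Tris-HCl pH 8.0, 2mM CaCl2, 2mM beta-mercaptoethanol, 0.05% CHAPS; 25nM Ub-CHOP2 plus 25nM reporter substrate added, fluorescence (Ex485/Em531) read after 60min.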
GLS inh: blocks human kidney-isoform glutaminase activity; O94925; GLS enzymatic activity, qHTS titration; Potency, µM (doses to about 45.5 µM), most hits filed as inhibitors; 0.21% of 410,000 active
Target sequence (O94925 whole entry, looked up, canonical isoform): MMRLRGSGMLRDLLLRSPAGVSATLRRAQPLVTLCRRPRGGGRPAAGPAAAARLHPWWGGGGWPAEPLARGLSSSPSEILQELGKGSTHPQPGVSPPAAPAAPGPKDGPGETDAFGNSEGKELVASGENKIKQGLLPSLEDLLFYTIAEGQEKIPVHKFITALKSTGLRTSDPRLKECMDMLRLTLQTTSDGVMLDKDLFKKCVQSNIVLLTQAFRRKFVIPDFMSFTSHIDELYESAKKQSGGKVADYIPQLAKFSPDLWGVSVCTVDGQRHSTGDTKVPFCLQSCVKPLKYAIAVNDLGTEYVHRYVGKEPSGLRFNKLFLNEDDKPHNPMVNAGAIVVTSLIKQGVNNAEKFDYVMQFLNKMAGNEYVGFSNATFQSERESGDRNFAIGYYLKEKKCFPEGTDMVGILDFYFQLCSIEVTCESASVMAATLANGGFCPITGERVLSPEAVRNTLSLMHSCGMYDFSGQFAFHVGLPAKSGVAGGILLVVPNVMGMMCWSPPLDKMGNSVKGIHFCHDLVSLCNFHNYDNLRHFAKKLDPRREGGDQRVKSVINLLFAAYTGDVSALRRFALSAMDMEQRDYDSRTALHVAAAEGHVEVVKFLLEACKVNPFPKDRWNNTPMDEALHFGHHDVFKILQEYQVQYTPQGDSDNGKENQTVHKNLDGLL
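hKGA in 45 mM KH2PO4 pH 8.2, 0.02% Tween-20 with pin-transferred compounds; 1 mM L-glutamine (stock) plus glutamate oxidase/HRP/Amplex Red coupling added. Fluorescence read initially and after 30 min at RT.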
KAT2A inh: blocks human GCN5L2 histone acetyltransferase; AID 504327; Potency, µM (series often up to 58.9 µM), actives largely listed as inhibitors; GCN5L2 HAT assay, ThioGlo1 CoA-SH fluorescence; Q92830; 0.21% of 390,000 active
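GCN5L2 (20nM final) in 50mM HEPES, 0.1mM EDTA pH 7.5, 0.01% Tween-20 was preincubated 15 min at room temperature with compound, then given ThioGlo1 (50uM), H3(1-25) peptide (75uM) and acetyl-CoA (70uM); CoA-thiol fluorescence (Ex340/Em540) was read at 0 and 20 min.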
Tb PFK inh-1: inhibitors of T. brucei phosphofructokinase; Potency, µM (top dose mostly 57.5 µM), most hits filed as inhibitors; T. brucei PFK, ADP-Glo luminescence; O15648; 0.17% of 330,000 active; note: nearly all actives have a fitted effect of over 60% in size
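Compounds were pin-transferred as a titration series up to 57 uM into substrate buffer (0.5 mM F6P, 0.1 mM ATP, pH 8.0), then 1.25 nM PFK was added and reactions ran 45 min before ADP-Glo detection.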
TbPFK ATP: Tb phosphofructokinase inhibition, orthogonal luminescence. shares compounds with Tb PFK inh-1. Tb PFK enzyme, ATP depletion, Kinase-Glo Plus luminescence. Potency, µM (highest dose often 57.5 µM). 47% of 1,100 active. AID 504636; calls by dose curve; note: nearly all actives have a fitted effect of over 60% in size
Tb PFK inh-2: T. brucei PFK enzyme inhibition, hit validation; purified T. brucei PFK, ADP-Glo luminescence, 45 min; shares compounds with Tb PFK inh-1; 41% of 1,100 active; Potency, µM (top dose mostly 57.5 µM), most hits filed as inhibitors; note: nearly all actives have a fitted effect of over 60% in size
Of the large screens only hits and unclear results are named; the others gave an inactive call (follow-up assays come after a bar, where shown). Only some compounds are listed: those with a hit (about 0.52% of all), similar ones and a draw of the others. Unless noted, calls come from the whole dose curve; as a rule, active = well fitted curve in the direction sought with a large enough effect; inconclusive = small, poorly fitted or top-dose-only effect, or another doubt; inactive = no such curve, though single readings can be large; an effect the other way counts as inactive or inconclusive.

Clc1ccc(C2=CCC[C@H]3CC[C@@H]2N3)cn1	none (no result: PGK inhibitor, USP2a inh, GLS inh, Tb PFK inh-1)
COc1ccc(C(C)(C)C)cc1NC(=O)CCCn1c(=O)oc2ccccc21	none
Clc1cccc(CNCCc2ccc3c(c2)OCO3)c1	none
c1ccc([Se]c2c(-c3ccccc3)[se]c3ccccc23)cc1	none (no result: PGK inhibitor, USP2a inh, GLS inh, Tb PFK inh-1)
CC(C)C(=O)Nc1ccc(S(=O)(=O)N2CC3CC(C2)c2cccc(=O)n2C3)cc1 (configuration not stated)	none (no result: PGK inhibitor)
O=C(NCc1cccc(Cl)c1)c1ccc2c(c1)OCO2	Tb PFK inh-1 inconclusive | TbPFK ATP 24µM | Tb PFK inh-2 30µM
COc1ccccc1NS(=O)(=O)c1cc(NC(=O)c2ccc(Cl)nc2)ccc1N1CCCC1	Tb PFK inh-1 17µM | TbPFK ATP 4.8µM | Tb PFK inh-2 6µM
CC(C)(C)NC[C@H](O)c1ccc(O)cc1Cl	none (no result: PGK inhibitor, USP2a inh, KAT2A inh, Tb PFK inh-1)
C[C@@H]1CC([C@H](O)CC2CC(=O)NC(=O)C2)C(=O)[C@@H](C)C1 (some centres not stated)	none (no result: PGK inhibitor, USP2a inh, GLS inh, Tb PFK inh-1)
O[C@@H](Cc1ccncc1)C(Cl)(Cl)Cl	none (no result: PGK inhibitor, USP2a inh, GLS inh, Tb PFK inh-1)
Cc1ccc(O)c(NC2=C(Cl)C(=O)N(Cc3ccccc3)C2=O)c1	Tb PFK inh-1 24µM | TbPFK ATP 11µM | Tb PFK inh-2 19µM
COc1ccccc1C(=O)Nc1ccc2c(c1)C(=O)NC2=O	Tb PFK inh-1 24µM | TbPFK ATP 19µM | Tb PFK inh-2 inconclusive
O=S(=O)(O)C(F)(F)C(F)(F)C(F)(F)C(F)(F)C(F)(F)C(F)(F)C(F)(F)C(F)(F)F	none (no result: PGK inhibitor, USP2a inh, KAT2A inh, Tb PFK inh-1)
O=C(COC(=O)Cc1ccccc1)NC(=O)NC1CCCCC1	none
C=C[C@H]1CN2CC[C@H]1C[C@H]2c1[nH]c2ccccc2c1CCO	none (no result: PGK inhibitor, USP2a inh, GLS inh, Tb PFK inh-1)
C[C@@H]1O[C@H](O[C@@H]2C[C@@H](O)[C@]3(CO)[C@H]4[C@H](O)C[C@]5(C)[C@@H](C6=CC(=O)OC6)CC[C@@]5(O)[C@@H]4CC[C@]3(O)C2)[C@@H](O)[C@H](O)[C@H]1O	none (no result: PGK inhibitor, USP2a inh, GLS inh, Tb PFK inh-1)
N#Cc1cccc(NCC(=O)Nc2ccc3c(c2)OCCO3)c1	Tb PFK inh-1 21µM | TbPFK ATP 27µM | Tb PFK inh-2 30µM
COc1cc(C2/C(=C(/O)c3ccc(F)cc3)C(=O)C(=O)N2CCCC(=O)O)ccc1O (configuration not stated)	Tb PFK inh-1 inconclusive | TbPFK ATP 12µM | Tb PFK inh-2 21µM
Cc1ccc(O)c(C(=O)c2cc(C(=O)NCc3ccccc3)c(=O)n(Cc3ccccc3)c2)c1	none
CCN1CCN(C(=O)COc2ccc(S(=O)(=O)N3CCOCC3)cc2C)CC1	none
CCOC(=O)Cc1[nH]nc2c1C(c1ccoc1)C(C#N)=C(N)O2 (configuration not stated)	none
Cc1cc(NS(=O)(=O)c2ccc(NC(=O)Cc3ccc([N+](=O)[O-])cc3)cc2)nc(C)n1	Tb PFK inh-1 8.5µM | TbPFK ATP 3.8µM | Tb PFK inh-2 6µM
CC1=C(O)C(=O)[C@@H]2O[C@@H]2C1=O	none (no result: PGK inhibitor, USP2a inh, GLS inh, Tb PFK inh-1)
CCc1cc(CNC(=O)c2ccc(OC3CCN(CCc4ccccc4)CC3)cc2)on1	Tb PFK inh-1 15µM | TbPFK ATP 17µM | Tb PFK inh-2 21µM
CSc1ccc(NC(=O)Nc2ccc(C(=O)NCC(=O)O)cc2)cc1	PGK inhibitor inconclusive, GLS inh inconclusive, Tb PFK inh-1 13µM | TbPFK ATP 8.5µM | Tb PFK inh-2 inconclusive
O=C1/C(=C\c2ccccc2)C[C@@]2(O)[C@H]3Cc4ccc(O)c5c4[C@@]2(CCN3CC2CC2)[C@H]1O5	none (no result: PGK inhibitor, USP2a inh, GLS inh, Tb PFK inh-1)
O=C(Nc1ccccc1)N1CC2(CCN(C(=O)Oc3ccccc3)CC2)C1	none (no result: PGK inhibitor, USP2a inh, GLS inh, Tb PFK inh-1)
Clc1ccc(Cn2ncc3c(N4CCCC4)ncnc32)cc1	Tb PFK inh-1 inconclusive | TbPFK ATP inconclusive | Tb PFK inh-2 inconclusive
COc1ccc(C(=S)NCS(=O)(=O)c2ccc(C)cc2)cc1	Tb PFK inh-1 21µM | TbPFK ATP 24µM | Tb PFK inh-2 27µM
O=C(Nc1ccc2c(c1)OCO2)c1cccc2c1C(=O)N(Cc1cccnc1)C2	Tb PFK inh-1 inconclusive | TbPFK ATP inconclusive | Tb PFK inh-2 inconclusive
O=C(c1csnn1)N1CCC2(CC1)CN(Cc1ccncc1)C2	none (no result: PGK inhibitor, USP2a inh, GLS inh, Tb PFK inh-1)
Fc1ccc(NCc2cccnc2)cc1F	Tb PFK inh-1 24µM | TbPFK ATP 13µM | Tb PFK inh-2 27µM
O=C(Nc1ccc2c(c1)OCO2)c1cn(Cc2ccc(F)cc2)nn1	none
O=C(Oc1ccccc1)N1CCC2(CCN(Cc3nccs3)CC2)CC1	none (no result: PGK inhibitor, USP2a inh, GLS inh, Tb PFK inh-1)
O=C(CCc1ccccc1)NNC(=O)c1ccc(NC(=O)c2ccccc2)cc1	Tb PFK inh-1 inconclusive | TbPFK ATP inconclusive | Tb PFK inh-2 inconclusive
O=C1C=C(NCc2ccc(Cl)c(Cl)c2)CC1	Tb PFK inh-1 4.8µM | TbPFK ATP 4.8µM | Tb PFK inh-2 6µM
